Bioassay records as filed in PubChem BioAssay.
Compounds with a hit are over-represented: about 3.4% of the library has one in this group of screens.
GPR151 ag = activates the human receptor GPR151; activation, % at 11.2 µM; 650,000 compounds, 1% hits; Q8TDV0; PathHunter beta-arrestin GPR151 cells, luminescence; in the data active means activation above about 4.9%
FBW7 activator = human FBW7 E3 ligase activation, primary screen | AlphaScreen FBW7–phospho-cyclin E peptide binding, activator screen | 650,000 compounds, 0.13% hits | normalized activity (activation), % at 26.1 µM; in the data active means normalized activity above about 1.9%;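 further: purified mutant Fbw7 with reduced substrate affinity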
TEAD-YAP inh = TEAD-YAP interaction inhibition. HEK-TIYL cells, TEAD-Gal4/YAP UAS-luciferase luminescence. 640,000 compounds, 1.4% hits. inhibition, % at 9.12 µM; in the data active means inhibition above about 32%
MITF primary = blocks human microphthalmia-associated transcription factor. O75030. AlphaScreen MITF homodimerization, bead proximity signal. inhibition, % at 2.6 µM. 650,000 compounds, 0.91% hits; in the data active means inhibition above about 50%
Target sequence (O75030 whole entry, looked up): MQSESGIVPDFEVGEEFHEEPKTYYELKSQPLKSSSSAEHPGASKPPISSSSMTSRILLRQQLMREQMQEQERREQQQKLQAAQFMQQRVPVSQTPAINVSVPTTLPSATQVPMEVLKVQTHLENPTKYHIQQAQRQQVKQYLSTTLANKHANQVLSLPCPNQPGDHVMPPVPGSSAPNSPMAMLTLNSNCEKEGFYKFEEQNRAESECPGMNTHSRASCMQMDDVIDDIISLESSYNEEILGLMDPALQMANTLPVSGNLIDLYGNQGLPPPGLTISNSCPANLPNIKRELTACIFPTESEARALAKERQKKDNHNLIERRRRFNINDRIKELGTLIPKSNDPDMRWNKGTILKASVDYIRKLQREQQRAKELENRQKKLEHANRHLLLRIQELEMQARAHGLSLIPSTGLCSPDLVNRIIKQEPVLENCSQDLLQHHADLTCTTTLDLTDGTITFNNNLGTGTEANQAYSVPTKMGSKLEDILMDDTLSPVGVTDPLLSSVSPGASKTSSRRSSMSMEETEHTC
GPR151 confirm = human GPR151 activation, confirmation screen. shares compounds with GPR151 ag. GPR151 PathHunter beta-arrestin cells, luminescence, 90 min; % of EA-reagent control over plate median. activation, % at 11.2 µM. 6,700 tested, under 10 active. AID 1508609;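 active means mean percent activation across replicates above the confirmation screen cutoff of 4.91%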
GPR119 ag = activates human GPR119 in a GPR151 counter-screen | 6,700 compounds, 0.3% hits | shares compounds with GPR151 ag | activation, % at 11.2 µM | AID 1508611 | GPR119 PathHunter beta-arrestin cells, luminescence, 90 min; 0 = compound-well median, 100 = enzyme-acceptor control;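 active means mean percent activation in the counterscreen above 29.09%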;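 further: counterscreen on off-target GPR119 to flag nonselective hits from the GPR151 activator screen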
Large screens that a line does not name were inactive (follow-up assays come after a bar, where shown); ! = not confirmed by another sample.

CCC(C)(C)NCC(=O)Nc1ccc(OC(F)(F)F)cc1	none
Cn1cnnc1SCc1ccccc1Cl	none
COc1cc(SC)ccc1C(=O)Nc1ccc2c(c1)OC(C)(C)O2	GPR151 ag 5.2 | GPR151 confirm inactive | GPR119 ag inactive
CC(NC(=O)CCCn1c(=O)[nH]c2ccsc2c1=O)C12CC3CC(CC(C3)C1)C2 (stereo unspecified)	none
CC(C)(C)C(=O)Nc1cccc(-c2nc3ncccc3o2)c1	none
O=C(NCc1ccccc1F)c1ccco1	none
COC(=O)C12CC3C(C1C(C)=NN2C(C)=O)C3(C)C (stereo unspecified)	none
COc1ccc(-n2nc(C(=O)NCc3ccc(F)cc3)c3ccccc3c2=O)cc1	none
O=C(Nc1ccc2[nH]ncc2c1)[C@H]1CCCN1C(=O)C(O)c1ccc(Cl)cc1 (stereo partly specified)	none
O=C(CC1(O)C(=O)N(Cc2ccc(Cl)cc2)c2ccccc21)c1ccc(Br)s1 (stereo unspecified)	none
Cn1c(=O)c2c(ncn2CC(=O)N/N=C/c2ccc(C(F)(F)F)cc2)n(C)c1=O	GPR151 ag 5.6 | GPR151 confirm inactive | GPR119 ag inactive
COc1cccc(CC(C2CCN(Cc3ccccn3)CC2)N(C)C(=O)c2ccco2)c1 (stereo unspecified)	none
COc1ccc(S(=O)(=O)N(CC(=O)O)c2ccc(Cl)cc2)cc1	GPR151 ag 5.6 | GPR151 confirm inactive | GPR119 ag inactive
Oc1cccc(C=Nc2ccc(Br)cc2)c1O	none
Cc1ccc(NC(=O)C(Sc2ccccc2)c2ccccc2)cc1[N+](=O)[O-] (stereo unspecified)	GPR151 ag 8.4 | GPR151 confirm inactive | GPR119 ag inactive
O=C(NCCCN1CCCC1=O)c1cccc(-c2ccc(C(=O)NC3CC3)cc2)c1	GPR151 ag 6.1 | GPR151 confirm inactive | GPR119 ag inactive
Cc1cc(C(=O)COC(=O)c2ccc3c(c2)OCO3)c(C)n1Cc1ccco1	none
Cc1ccc(N(C(=O)CCc2ccccc2)C2C=CS(=O)(=O)C2)cc1C (stereo unspecified)	GPR151 ag 5.4 | GPR151 confirm inactive | GPR119 ag inactive
O=C(Nc1ccc2c(c1)CN(C1CSCCSC1)CC2)c1ccncc1	GPR151 ag 5.3 | GPR151 confirm inactive | GPR119 ag inactive
CCOc1ccc(C(=O)NC(C)(C)C)cc1Cl	GPR151 ag 6.9 | GPR151 confirm inactive | GPR119 ag inactive
CCOc1ccc(NC(=O)C2(S(=O)(=O)c3ccc(C)cc3)CC2)cc1	none
COC(=O)NNC(=S)NCc1ccc(C)cc1	GPR151 ag 5.6 | GPR151 confirm inactive | GPR119 ag inactive
CSc1nsc(NC(=O)c2ccc(F)cc2F)n1	none
CC1(C)CC(=O)c2c(oc3c(Cl)cc(NS(=O)(=O)c4ccc5ccccc5c4)cc23)C1	GPR151 ag 10.2 | GPR151 confirm inactive | GPR119 ag inactive
CCc1ccccc1NC(=O)CCC(=O)OCC(=O)c1ccc(Cl)cc1	GPR151 ag 8.7 | GPR151 confirm inactive | GPR119 ag inactive
CCOc1ccccc1/C=C1\Oc2c(ccc(O)c2CN2CCN(CCO)CC2)C1=O	GPR151 ag 6.8 | GPR151 confirm inactive | GPR119 ag inactive
Cc1ccc2nc(Cl)c3cc(C(=O)N=C4NC(=O)CN4C)sc3c2c1	GPR151 ag 6.1 | GPR151 confirm inactive | GPR119 ag inactive
Cc1ccc(Oc2nc3ccccn3c(=O)c2/C=C(\C#N)C(=O)N2CCOCC2)cc1	GPR151 ag 4.9 | GPR151 confirm inactive | GPR119 ag inactive
COC(=O)CN1C(=O)S/C(=C\c2cc(Br)c(OC)c(OC)c2)C1=O	GPR151 ag 13.9 | GPR151 confirm inactive | GPR119 ag inactive
Brc1ccc(SCCc2ccncc2)cc1	GPR151 ag 12 | GPR151 confirm inactive | GPR119 ag inactive
Cc1cnc(-c2csc3ccccc23)nc1Nc1ccc(N2CCOCC2)cc1	GPR151 ag 5.0 | GPR151 confirm inactive | GPR119 ag inactive
CCOc1cc(/C=C2/N=C(c3cccc(C)c3)OC2=O)ccc1OS(C)(=O)=O	GPR151 ag 13 | GPR151 confirm inactive | GPR119 ag inactive
COc1cccc(N2C(=O)/C(=C/c3cc(C)n(C4CC4)c3C)C(=O)NC2=S)c1	none
CCCCC(=O)Nc1nnc(S(=O)(=O)N(CC)c2ccc(Cl)cc2)s1	GPR151 ag 5.7 | GPR151 confirm inactive | GPR119 ag inactive
CNS(=O)(=O)c1ccccc1Nc1cc(NC(=O)Cc2ccc(OC)cc2)ncc1C(F)(F)F	GPR151 ag 11.1, TEAD-YAP inh 93.0 | GPR151 confirm inactive | GPR119 ag inactive
O=c1cc(-c2ccc(O)cc2)oc2cc(O[C@@H]3O[C@H](CO)[C@@H](O)[C@H](O)[C@H]3O[C@@H]3OC[C@](O)(CO)[C@H]3O)cc(O)c12	GPR151 ag 8.2 | GPR151 confirm inactive | GPR119 ag inactive
Cc1ccnc(-n2cccc2CN2CCc3c(nc(N4CCCC4)[nH]c3=O)C2)c1	GPR151 ag 5.0 | GPR151 confirm inactive | GPR119 ag inactive
C=CCn1cnc2c(nnn2-c2ccc(OC)c(OC)c2)c1=O	GPR151 ag 7.9 | GPR151 confirm inactive | GPR119 ag inactive
CCCN(CCC)CCc1cccc2c1CC(=O)N2	GPR151 ag 12.4! | GPR151 confirm inactive | GPR119 ag inactive
CCOCCn1c(=NC(=O)c2ccco2)sc2cc(C)ccc21	GPR151 ag 5.8 | GPR151 confirm inactive | GPR119 ag inactive
CC(C)n1cnc2c(NCc3ccccc3)nc(Nc3ccc(-n4ccnc4)cc3)nc21	none
O=C(NC1CCCC1)N1CCN(c2nc3ccc(F)cc3s2)CC1	GPR151 ag 6.4 | GPR151 confirm inactive | GPR119 ag inactive
COC(=O)c1nsc(Cl)c1Cl	GPR151 ag 6.8 | GPR151 confirm inactive | GPR119 ag inactive
O=[N+]([O-])c1ccc(CN2CCC(O)CC2)cc1	none
CCCOc1ncnc2c1sc1nc3c(cc12)COC(C)(C)C3	none
CCC(C)NC(=O)c1ccccc1NC(=O)CN(c1cccc([N+](=O)[O-])c1)S(C)(=O)=O (stereo unspecified)	none
CCOC(=O)c1c(NC(=O)CSc2ccccn2)sc2c1CCCC2	GPR151 ag 6.8 | GPR151 confirm inactive | GPR119 ag inactive
COc1cccc(CC(=O)N2CCc3nc(-c4ccccc4)c4c(c3C2)CO[C@@H](C)C4)c1	GPR151 ag 6.8 (no result: TEAD-YAP inh) | GPR151 confirm inactive | GPR119 ag inactive
COc1ccc2c(c1)CC(C(=O)Nc1ccc(-c3ccnc(N)n3)cc1O)CO2 (stereo unspecified)	none
CN1C(=N)S/C(=C/c2ccc3c(c2)OCO3)C1=O	none
COC(=O)CC(NC1CCN(c2ccc(CC(=O)N3CCCC3)cc2)CC1)C(=O)OC (stereo unspecified)	GPR151 ag 6.1 | GPR151 confirm inactive | GPR119 ag inactive
O=C(NCC(O)c1ccc(Cl)cc1)c1cn(-c2ccncc2)nn1 (stereo unspecified)	none
COc1ccc(/C=C2/Sc3ccc(C(=O)NC(C)(C)C)cc3NC2=O)cc1	none
Cc1cc(NCCN2CCOCC2)nc(Nc2nccc3ccccc23)n1	none
